One experiment relates to LXRa homodimer (NR concentration 270 nM). The experiment can be described thus: PBM binding z-score (relative to random genomic background probes); higher = stronger binding; sequences stand for … in GC…GCGATTGACAGCGTAGAATGAAGG
The method in brief:
(§1)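 Binding z-scores were set against random background probes. The data came from custom Agilent 4×180K protein-binding microarrays carrying double-stranded probes with 34-nt variable regions, incubated 1 h with ligand-free nuclear receptor dimers. Partner-specific antibodies detected binding, and scanned fluorescence was regression-normalized.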
Turning to CCTTACGGGTCAAGAGGTTATAGCACGACGAGCG, the PBM binding z-score amounted to 0.128.

TAGCCTAGGTCGTGGGCCAGTATACCACGCGAAC displayed a PBM binding z-score of -0.669.

In the case of TCATATAGGTAAATGCTAGGTGAAGGTCCGATCT, the PBM binding z-score amounted to 0.342.

CCGAGTAGGTTATGGGGCATTCTGGCAACGGTGA registered a PBM binding z-score of -0.113.

Sequence TCATATAGGTTAACAGGTGAAAGTCCGTAAGTTA returned a PBM binding z-score of 0.586.

As to CCTCGGAGGACAGAAGGTCAGAGATGTCCGCTTT, the PBM binding z-score came out at 0.141.

As to GCTTGTAGATCAATGTTAAGAAAGACTAAGCTAA, the PBM binding z-score is -0.434.

GGAACGAAGGCAAGTTGATAGCAGAGTTTGATGG returned a PBM binding z-score of -0.858.

As to CCTAGTTGGCCAGGAGGTCACACACCGGATATGA, the PBM binding z-score amounted to 1.73.

GATACAGGATCAAGGCCAGAGTACGCGTATTGAT showed a PBM binding z-score of -0.269.

On to ATATGTAGGTTATCGAGTCATTCAGTTTGCGCAT, for which the PBM binding z-score stood at 0.419.

As to ACTATCAGTTGACTTAGGGCAACCGATACGACGC, the PBM binding z-score stood at 0.0822.

Sequence CATACAAGGTCAGCTAGGCCAGAGTAGGGACGGC displayed a PBM binding z-score of 0.878.

With CGTCGAAGTTCAACTAAGGTAACGTAAAGCACGC, the PBM binding z-score was 1.23.

With ATATGTAGGTTATATCCGGGTCATTCAGGCTATG, the PBM binding z-score is 3.29.

TCTGGTTGGTCACGGAGGTCACACACGACGGGTA displayed a PBM binding z-score of 2.85.

The sequence TCGAGTAGGTTAGTCGGGGCATGCAGCCAACATA gave a PBM binding z-score of -0.427.

CCTAACGGGTCACGAGGTTATAGCACGACGAGCG: the PBM binding z-score was found to be 0.263.

The subject of a further experiment is LXRb:RXRa (NR concentration 270 nM, RXRa partner concentration 90 nM). Described as above. Summed up: as §1
In turn, TCAGACACGTGAAGGTAACTCAGGTACGCAGTCG had a PBM binding z-score of 0.638.

In turn, CCTACTGGGCCATTCAAAGGTCATTGATCATATG yielded a PBM binding z-score of 4.29.

Take CGTCAAAGTTCAAGGTAACGTATCAGAAAGCAGC: the PBM binding z-score turned out to be 3.2.

CCGTGTAGGTTATGGGGCATTCAGGCAACGGTGA displayed a PBM binding z-score of 0.984.

For the sequence CGTCCAAGGTCAATGCTAGGTCCGTGAAAGCATT, the PBM binding z-score worked out at 3.53.

Sequence TCTTGTAGATCAAGCAGGTTACGAAAGCCTGAGT gave a PBM binding z-score of 0.659.

Turning to ATCTCTAGGTAAAGTTCAGTGCAAGATCGATAGA, the PBM binding z-score was 1.43.

The sequence AGTCAAAGTTCATCTAGGTGACGTAAGATATGCT came in with a PBM binding z-score of 3.69.

Regarding CGTCCAAGATCAGAGAGGTCAGTGAATGCCGAGT, the PBM binding z-score stood at 1.92.

The sequence CAGCCTAGGTCAGAGCCAGTATAGGAGGAACGTT had a PBM binding z-score of 0.607.

As to GCTAGCTGGTCAGTAAAAGGTCACACACCGGTCG, the PBM binding z-score stood at 3.88.

TCTGCTAGCTCAACGATGGTCAGCTAATCTGCTA gave a PBM binding z-score of -1.

On to AGAATGAGGTTATACGTAGATTAGGGAAGAAAGT, for which the PBM binding z-score came out at 1.74.

For TCTTGTAGATCAATTGAGGTTAAGAAAGTGCGCT, the PBM binding z-score is 1.56.

GGAACGAGGGCAACTTGATAGCAGAGTTTGATGG came in with a PBM binding z-score of 0.468.

Consider TCGAGTAAGTTAGGGGCATTCAGAATGGCGTCGA, for which the PBM binding z-score was 0.52.

CCTACTGGGCCAAAGGTCATTGCTTCCAATGCTC registered a PBM binding z-score of 4.86.

With TTACCAAGGTGAAGATCGTTGATCCCTCTGTAGA, the PBM binding z-score was 0.141.

The sequence CCAGGCAGGTGAAAGGTAACTCAGTCTGGTACGC gave a PBM binding z-score of 0.47.

As to CCTCGGAGGACAGAAGGTCAGAGGTGTCCGCTTT, the PBM binding z-score was 0.796.

GCGACTGGGGCAAAGCAGGTTACCATTAGGTTGG showed a PBM binding z-score of 0.31.

In the case of TCTCGGAGAACACGAAAGGTCAGAGCTCGACATC, the PBM binding z-score was found to be 3.

As for CCTTACGGGTCAAGAGGTTATAGCACGACGAGCG, the PBM binding z-score was 3.63.

TAGCCTAGGTCGTGGGCCAGTATACCACGCGAAC registered a PBM binding z-score of 0.0173.

On to TCATATAGGTAAATGCTAGGTGAAGGTCCGATCT, for which the PBM binding z-score was found to be 0.347.

CCGAGTAGGTTATGGGGCATTCTGGCAACGGTGA gave a PBM binding z-score of 0.625.

For the sequence TCATATAGGTTAACAGGTGAAAGTCCGTAAGTTA, the PBM binding z-score was found to be 1.72.

Turning to CCTCGGAGGACAGAAGGTCAGAGATGTCCGCTTT, the PBM binding z-score was found to be 0.889.

Regarding GCTTGTAGATCAATGTTAAGAAAGACTAAGCTAA, the PBM binding z-score is -0.517.

Turning to GGAACGAAGGCAAGTTGATAGCAGAGTTTGATGG, the PBM binding z-score is -1.13.

With CCTAGTTGGCCAGGAGGTCACACACCGGATATGA, the PBM binding z-score came to 3.53.

GATACAGGATCAAGGCCAGAGTACGCGTATTGAT returned a PBM binding z-score of -0.535.

ATATGTAGGTTATCGAGTCATTCAGTTTGCGCAT returned a PBM binding z-score of 1.04.

ACTATCAGTTGACTTAGGGCAACCGATACGACGC had a PBM binding z-score of -0.0416.

Turning to CATACAAGGTCAGCTAGGCCAGAGTAGGGACGGC, the PBM binding z-score worked out at 2.65.

As to CGTCGAAGTTCAACTAAGGTAACGTAAAGCACGC, the PBM binding z-score came to 2.36.

For the sequence ATATGTAGGTTATATCCGGGTCATTCAGGCTATG, the PBM binding z-score is 2.93.

The sequence TCTGGTTGGTCACGGAGGTCACACACGACGGGTA yielded a PBM binding z-score of 3.58.

TCGAGTAGGTTAGTCGGGGCATGCAGCCAACATA showed a PBM binding z-score of 0.0747.

On to CCTAACGGGTCACGAGGTTATAGCACGACGAGCG, for which the PBM binding z-score worked out at 3.54.

These data come from the supplement of paper PMC6555819.
